Assay [1] concerns the target High affinity nerve growth factor receptor (Homo sapiens) (UniProt P04629). The conditions noted are these: at 1 µM.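 Also: each value is the mean percent inhibition of TRKA.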
The target in assay [2] is BDNF/NT-3 growth factors receptor (Homo sapiens) (UniProt Q16620). The note with it: at 0.1 µM.
Assay [3] shares this target. The note with it: at 1 µM.
Assay [4] has as its target NT-3 growth factor receptor (Homo sapiens) (UniProt Q16288). The note with it: at 0.1 µM.
For assay [5] the target is unchanged. The conditions noted are these: at 1 µM.
In assay [6] the target is T1, Tyrosine-protein kinase TXK (Homo sapiens) (UniProt P42681).
T1 sequence (whole entry): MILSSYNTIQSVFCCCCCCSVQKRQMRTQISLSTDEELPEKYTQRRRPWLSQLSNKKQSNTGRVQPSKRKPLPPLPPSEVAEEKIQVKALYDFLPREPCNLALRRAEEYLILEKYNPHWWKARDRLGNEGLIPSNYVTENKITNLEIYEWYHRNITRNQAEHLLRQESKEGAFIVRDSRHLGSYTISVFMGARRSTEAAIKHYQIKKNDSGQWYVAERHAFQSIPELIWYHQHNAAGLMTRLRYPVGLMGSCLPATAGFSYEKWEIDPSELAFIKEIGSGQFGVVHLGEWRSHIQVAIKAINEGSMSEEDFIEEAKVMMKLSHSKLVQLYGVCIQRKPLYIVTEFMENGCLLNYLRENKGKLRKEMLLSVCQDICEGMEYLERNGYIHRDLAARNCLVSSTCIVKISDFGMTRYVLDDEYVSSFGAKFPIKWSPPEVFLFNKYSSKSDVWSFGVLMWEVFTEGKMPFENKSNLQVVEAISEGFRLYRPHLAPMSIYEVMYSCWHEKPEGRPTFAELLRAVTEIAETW
The note with it: at 0.1 µM.

The target of assay [7] is T1, Tyrosine-protein kinase TXK (Homo sapiens). The conditions noted are these: at 1 µM.
Assay [8] has as its target Non-receptor tyrosine-protein kinase TYK2 (Homo sapiens) (UniProt P29597). The note with it: at 0.1 µM.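 Also: each value is a mean of the inhibition readings.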
Assay [9] has as its target T2, Dual specificity protein kinase TTK (Homo sapiens) (UniProt P33981).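 Also: reported figures are mean TTK inhibition at 1 µM.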
T2 sequence (whole entry): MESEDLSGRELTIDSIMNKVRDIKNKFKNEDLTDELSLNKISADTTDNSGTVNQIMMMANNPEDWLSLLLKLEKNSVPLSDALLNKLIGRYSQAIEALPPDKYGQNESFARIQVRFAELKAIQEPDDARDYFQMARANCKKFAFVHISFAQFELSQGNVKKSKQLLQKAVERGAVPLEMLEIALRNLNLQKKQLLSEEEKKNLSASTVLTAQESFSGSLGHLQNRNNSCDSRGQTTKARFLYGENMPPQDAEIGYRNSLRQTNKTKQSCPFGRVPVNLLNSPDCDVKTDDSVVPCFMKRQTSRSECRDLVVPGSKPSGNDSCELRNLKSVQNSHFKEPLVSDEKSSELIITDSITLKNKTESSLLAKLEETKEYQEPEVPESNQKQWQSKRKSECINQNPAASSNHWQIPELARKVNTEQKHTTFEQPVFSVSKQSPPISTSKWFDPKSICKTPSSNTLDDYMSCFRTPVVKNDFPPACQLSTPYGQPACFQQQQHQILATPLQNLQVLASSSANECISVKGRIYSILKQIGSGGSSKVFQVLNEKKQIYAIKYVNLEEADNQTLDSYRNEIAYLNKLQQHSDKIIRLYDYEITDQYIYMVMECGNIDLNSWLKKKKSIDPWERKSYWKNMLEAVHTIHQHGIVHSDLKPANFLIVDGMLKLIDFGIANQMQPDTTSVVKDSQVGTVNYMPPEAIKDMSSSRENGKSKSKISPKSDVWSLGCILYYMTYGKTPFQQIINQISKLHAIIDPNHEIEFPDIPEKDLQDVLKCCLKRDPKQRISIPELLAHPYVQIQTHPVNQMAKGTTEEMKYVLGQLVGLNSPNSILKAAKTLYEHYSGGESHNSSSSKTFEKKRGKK
The note with it: at 1 µM.

The target in assay [10] is T3, Aurora kinase A (Homo sapiens) (UniProt O14965).
T3 sequence (whole entry): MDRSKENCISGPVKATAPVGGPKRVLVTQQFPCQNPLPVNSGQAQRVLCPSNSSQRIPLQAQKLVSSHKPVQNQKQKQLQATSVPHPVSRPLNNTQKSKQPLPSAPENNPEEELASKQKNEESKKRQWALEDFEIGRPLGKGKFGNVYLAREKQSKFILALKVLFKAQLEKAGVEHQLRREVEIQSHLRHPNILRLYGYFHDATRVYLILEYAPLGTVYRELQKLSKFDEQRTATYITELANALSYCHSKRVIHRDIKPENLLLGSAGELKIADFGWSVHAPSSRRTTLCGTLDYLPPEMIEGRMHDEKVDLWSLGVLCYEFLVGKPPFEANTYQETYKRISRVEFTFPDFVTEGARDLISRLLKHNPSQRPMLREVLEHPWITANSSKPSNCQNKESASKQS
The conditions noted are these: at 0.1 µM.

Assay [11] concerns the target T3, Aurora kinase A (Homo sapiens). The note with it: at 1 µM.
For assay [12], the target named is Aurora kinase B (Homo sapiens) (UniProt Q96GD4). The note with it: at 0.1 µM.
Assay [13] has the same target. The note with it: at 1 µM.
For assay [14], the target named is T4, Aurora kinase C (Homo sapiens) (UniProt Q9UQB9).
T4 sequence (whole entry): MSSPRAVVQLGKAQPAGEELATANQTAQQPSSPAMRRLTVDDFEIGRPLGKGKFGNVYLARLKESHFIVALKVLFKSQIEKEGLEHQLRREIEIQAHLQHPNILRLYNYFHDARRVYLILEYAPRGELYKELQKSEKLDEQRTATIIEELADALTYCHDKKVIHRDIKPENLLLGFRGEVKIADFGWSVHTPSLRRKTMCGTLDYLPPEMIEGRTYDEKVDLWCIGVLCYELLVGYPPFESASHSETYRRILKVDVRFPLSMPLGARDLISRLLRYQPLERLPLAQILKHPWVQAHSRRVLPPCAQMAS
The conditions noted are these: at 0.1 µM.

Assay [15] addresses T4, Aurora kinase C (Homo sapiens). The conditions noted are these: at 1 µM.
Assay [16] has as its target Serine/threonine-protein kinase 10 (Homo sapiens) (UniProt O94804). The note with it: at 0.1 µM.
Assay [17] has the same target. The note with it: at 1 µM.
The target of assay [18] is T5, Mitogen-activated protein kinase kinase kinase kinase 2 (Homo sapiens) (UniProt Q12851).
T5 sequence (whole entry): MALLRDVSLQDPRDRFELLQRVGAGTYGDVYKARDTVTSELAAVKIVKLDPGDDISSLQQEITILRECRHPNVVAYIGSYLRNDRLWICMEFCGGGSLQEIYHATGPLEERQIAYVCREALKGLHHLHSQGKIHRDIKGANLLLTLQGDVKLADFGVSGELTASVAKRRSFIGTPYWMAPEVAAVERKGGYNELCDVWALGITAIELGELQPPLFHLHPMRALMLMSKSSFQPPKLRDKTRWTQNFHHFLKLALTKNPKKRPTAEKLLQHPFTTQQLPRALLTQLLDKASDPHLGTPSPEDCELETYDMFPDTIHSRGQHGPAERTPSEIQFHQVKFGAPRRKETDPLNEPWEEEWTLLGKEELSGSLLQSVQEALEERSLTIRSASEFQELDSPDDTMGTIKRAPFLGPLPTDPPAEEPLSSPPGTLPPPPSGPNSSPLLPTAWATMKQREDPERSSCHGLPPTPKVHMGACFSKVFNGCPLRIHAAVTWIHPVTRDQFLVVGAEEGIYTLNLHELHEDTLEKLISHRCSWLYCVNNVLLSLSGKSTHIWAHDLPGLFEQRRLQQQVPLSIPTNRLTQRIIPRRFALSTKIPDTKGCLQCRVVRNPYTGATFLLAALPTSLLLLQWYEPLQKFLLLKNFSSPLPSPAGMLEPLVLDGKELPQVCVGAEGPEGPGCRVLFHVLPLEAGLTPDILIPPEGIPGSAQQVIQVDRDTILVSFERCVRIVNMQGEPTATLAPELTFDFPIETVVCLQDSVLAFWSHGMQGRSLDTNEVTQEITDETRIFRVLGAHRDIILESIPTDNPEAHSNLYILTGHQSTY
The conditions noted are these: at 0.1 µM.

The target in assay [19] is T5, Mitogen-activated protein kinase kinase kinase kinase 2 (Homo sapiens). The conditions noted are these: at 1 µM.
Assay [20] concerns the target Mitogen-activated protein kinase kinase kinase kinase 4 (Homo sapiens) (UniProt O95819). The conditions noted are these: at 0.1 µM.

The structures appear in SMILES notation. Values joined by “and” are separate entries in the source; they are usually repeats but may differ in a detail not shown here. Equal entries are not always repeated.

Non-receptor tyrosine-protein kinase TYK2 (Homo sapiens), sequence (P29597 whole entry): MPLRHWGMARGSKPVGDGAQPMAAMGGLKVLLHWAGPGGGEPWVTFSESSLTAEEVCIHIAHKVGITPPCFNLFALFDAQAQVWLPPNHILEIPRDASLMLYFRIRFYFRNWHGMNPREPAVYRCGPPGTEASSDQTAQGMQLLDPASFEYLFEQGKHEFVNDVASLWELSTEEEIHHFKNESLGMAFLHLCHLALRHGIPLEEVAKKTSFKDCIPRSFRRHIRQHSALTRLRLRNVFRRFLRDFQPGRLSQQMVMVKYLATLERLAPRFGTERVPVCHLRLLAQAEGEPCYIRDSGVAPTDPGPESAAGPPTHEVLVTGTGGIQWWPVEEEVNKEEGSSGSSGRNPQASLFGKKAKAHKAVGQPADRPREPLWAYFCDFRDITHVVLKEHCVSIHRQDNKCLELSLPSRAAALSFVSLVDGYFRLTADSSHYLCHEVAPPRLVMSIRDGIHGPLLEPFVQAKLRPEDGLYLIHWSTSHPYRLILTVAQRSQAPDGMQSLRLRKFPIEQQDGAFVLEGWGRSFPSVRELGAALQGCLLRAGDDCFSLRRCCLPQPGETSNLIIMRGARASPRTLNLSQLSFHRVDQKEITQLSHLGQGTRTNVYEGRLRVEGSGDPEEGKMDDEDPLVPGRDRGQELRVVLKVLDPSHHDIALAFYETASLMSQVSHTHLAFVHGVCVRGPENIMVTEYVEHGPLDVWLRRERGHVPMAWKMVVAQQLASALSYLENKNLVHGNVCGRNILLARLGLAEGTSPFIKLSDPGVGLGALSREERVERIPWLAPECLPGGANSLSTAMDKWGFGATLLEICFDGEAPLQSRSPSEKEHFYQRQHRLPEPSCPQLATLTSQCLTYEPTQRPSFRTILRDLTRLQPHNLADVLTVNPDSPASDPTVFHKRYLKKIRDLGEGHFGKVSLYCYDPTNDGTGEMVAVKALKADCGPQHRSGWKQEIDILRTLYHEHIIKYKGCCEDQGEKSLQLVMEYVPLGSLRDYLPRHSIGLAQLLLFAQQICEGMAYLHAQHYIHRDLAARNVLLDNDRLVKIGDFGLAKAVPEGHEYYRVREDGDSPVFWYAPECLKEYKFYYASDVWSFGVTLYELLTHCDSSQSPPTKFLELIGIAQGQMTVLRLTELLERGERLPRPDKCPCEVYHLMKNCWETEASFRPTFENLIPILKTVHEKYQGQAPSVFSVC
Serine/threonine-protein kinase 10 (Homo sapiens), sequence (O94804 whole entry, looked up): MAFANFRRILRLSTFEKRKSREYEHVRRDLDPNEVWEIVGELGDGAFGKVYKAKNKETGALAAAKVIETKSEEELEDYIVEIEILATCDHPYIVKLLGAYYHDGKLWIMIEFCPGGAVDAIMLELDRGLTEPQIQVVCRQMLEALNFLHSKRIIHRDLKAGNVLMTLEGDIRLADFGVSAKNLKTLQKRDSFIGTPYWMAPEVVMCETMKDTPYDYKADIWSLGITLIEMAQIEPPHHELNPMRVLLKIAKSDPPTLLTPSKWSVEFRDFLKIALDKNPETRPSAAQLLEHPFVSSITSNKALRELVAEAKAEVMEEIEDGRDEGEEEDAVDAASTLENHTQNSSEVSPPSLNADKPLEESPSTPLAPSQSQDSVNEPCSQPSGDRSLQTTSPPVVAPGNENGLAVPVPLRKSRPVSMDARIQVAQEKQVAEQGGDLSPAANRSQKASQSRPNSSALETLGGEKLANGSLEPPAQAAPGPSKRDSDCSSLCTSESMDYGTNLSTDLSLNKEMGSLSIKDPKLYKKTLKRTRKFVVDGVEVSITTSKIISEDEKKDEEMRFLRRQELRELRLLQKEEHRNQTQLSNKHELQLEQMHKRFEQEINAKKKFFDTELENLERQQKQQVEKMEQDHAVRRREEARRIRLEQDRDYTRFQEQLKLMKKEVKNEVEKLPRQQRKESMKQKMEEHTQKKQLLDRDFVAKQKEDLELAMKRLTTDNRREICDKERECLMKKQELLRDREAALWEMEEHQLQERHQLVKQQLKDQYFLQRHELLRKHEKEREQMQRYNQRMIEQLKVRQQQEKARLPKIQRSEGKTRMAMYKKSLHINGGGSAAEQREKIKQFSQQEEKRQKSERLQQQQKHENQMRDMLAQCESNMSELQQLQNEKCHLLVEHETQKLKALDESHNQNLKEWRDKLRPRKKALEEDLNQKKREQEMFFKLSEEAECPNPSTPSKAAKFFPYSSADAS
Mitogen-activated protein kinase kinase kinase kinase 4 (Homo sapiens), sequence (O95819 2-1239 limits assumed): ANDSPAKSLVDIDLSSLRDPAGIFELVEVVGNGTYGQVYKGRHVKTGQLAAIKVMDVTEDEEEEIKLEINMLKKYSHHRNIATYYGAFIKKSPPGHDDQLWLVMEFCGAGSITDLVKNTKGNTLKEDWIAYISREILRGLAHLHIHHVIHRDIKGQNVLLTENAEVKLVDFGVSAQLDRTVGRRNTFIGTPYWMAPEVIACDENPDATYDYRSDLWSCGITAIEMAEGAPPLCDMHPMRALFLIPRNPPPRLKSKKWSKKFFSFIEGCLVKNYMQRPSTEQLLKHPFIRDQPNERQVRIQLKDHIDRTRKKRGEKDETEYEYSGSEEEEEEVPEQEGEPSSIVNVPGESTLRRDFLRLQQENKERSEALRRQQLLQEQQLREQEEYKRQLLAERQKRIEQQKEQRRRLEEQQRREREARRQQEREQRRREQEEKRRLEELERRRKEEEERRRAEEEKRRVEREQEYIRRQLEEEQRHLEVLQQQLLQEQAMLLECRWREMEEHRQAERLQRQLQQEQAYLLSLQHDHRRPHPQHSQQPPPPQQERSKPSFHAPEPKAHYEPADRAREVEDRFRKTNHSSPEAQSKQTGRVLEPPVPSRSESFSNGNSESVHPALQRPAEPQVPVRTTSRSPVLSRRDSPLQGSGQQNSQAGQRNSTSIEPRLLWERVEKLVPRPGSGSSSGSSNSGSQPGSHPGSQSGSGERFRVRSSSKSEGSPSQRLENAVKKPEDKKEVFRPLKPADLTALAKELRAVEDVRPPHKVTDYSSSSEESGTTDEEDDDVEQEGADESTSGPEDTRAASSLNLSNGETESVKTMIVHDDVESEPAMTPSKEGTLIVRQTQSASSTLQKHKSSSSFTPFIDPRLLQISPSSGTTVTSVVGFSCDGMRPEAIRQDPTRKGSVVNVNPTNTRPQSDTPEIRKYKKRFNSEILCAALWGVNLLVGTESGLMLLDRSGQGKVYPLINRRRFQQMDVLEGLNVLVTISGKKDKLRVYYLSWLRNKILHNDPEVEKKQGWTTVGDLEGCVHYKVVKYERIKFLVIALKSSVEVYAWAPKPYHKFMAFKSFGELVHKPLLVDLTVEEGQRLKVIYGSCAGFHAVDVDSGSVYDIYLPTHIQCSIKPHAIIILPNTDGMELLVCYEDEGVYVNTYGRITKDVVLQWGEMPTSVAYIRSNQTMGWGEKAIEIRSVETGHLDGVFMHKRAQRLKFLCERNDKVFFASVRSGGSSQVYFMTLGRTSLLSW
High affinity nerve growth factor receptor (Homo sapiens), sequence (P04629 33-796 limits assumed): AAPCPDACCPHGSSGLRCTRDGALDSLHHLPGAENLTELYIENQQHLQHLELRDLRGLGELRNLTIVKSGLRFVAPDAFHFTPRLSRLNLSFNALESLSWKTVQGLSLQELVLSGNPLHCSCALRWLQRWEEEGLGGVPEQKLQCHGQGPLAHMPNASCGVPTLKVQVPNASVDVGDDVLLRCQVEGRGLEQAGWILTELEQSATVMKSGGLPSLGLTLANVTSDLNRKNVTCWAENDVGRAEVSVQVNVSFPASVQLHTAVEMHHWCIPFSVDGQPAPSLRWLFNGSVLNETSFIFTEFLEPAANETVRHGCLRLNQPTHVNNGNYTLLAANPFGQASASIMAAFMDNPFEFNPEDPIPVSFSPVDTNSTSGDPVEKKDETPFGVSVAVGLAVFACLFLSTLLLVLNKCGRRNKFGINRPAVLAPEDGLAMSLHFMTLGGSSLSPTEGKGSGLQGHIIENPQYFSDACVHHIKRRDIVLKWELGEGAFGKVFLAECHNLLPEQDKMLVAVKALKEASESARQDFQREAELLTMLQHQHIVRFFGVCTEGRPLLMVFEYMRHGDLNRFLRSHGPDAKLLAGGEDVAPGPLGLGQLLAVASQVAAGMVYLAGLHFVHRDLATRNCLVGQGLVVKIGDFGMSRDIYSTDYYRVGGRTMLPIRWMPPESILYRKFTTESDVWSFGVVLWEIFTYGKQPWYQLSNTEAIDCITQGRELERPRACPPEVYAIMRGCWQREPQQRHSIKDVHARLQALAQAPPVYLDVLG
Aurora kinase B (Homo sapiens), sequence (Q96GD4 whole entry): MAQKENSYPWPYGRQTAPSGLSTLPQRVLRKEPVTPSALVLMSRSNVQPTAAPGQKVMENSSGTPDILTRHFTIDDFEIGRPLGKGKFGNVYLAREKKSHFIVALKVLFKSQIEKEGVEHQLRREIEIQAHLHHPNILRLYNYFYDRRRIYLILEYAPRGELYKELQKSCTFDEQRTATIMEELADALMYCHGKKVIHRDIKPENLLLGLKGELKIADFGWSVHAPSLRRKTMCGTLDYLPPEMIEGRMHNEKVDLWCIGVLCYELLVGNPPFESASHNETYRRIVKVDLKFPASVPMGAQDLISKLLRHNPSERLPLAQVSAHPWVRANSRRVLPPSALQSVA

What is called inhibition is the relative decrease from the control value, in per cent. In the case of `CC(C)c1ccc(-c2cc(-c3c[nH]nc3-c3ccccn3)ccn2)cc1`, the inhibition in assay [1] came to 2.9%; in assay [2] it was 0.33%; in [3], 2.07%; in [4], 0.32%; in [5], 1.76%; in [6] it was 2.1%. Also, the inhibition in [7] came out at 2.05%; in assay [8], 0.66%; in assay [9], 11.3%; in assay [10], 1.03%; in [11] it was 3.72%; in assay [12], 0.9%. Besides, the inhibition in assay [13] was 5.53%; in assay [14], 1.22%; in assay [15], -0.07%; in [16], 0.88%; in assay [17], 0.62%; in assay [18], 1.5%. For the same molecule, the inhibition amounted to 3.27% in assay [19] and 10.9% in assay [20].
Regarding `Nc1ncnc2occ(-c3ccc(NC(=O)Nc4cc(C(F)(F)F)ccc4F)cc3)c12`, the inhibition in assay [1] was 89.2% and 97%; in assay [2] it was 54.8% and 40.6%; in assay [3], 90.7% and 88.5%; in assay [4] it was 52.9% and 39.5%; in [5] it was 92.8% and 85.3%; in assay [6], 3.14% and 1.59%. Also, the inhibition in [7] is 5.09% and 0.12%; in assay [8], -1.29% and 0.57%; in [9], 21.4% and 7.71%; in assay [10], 3.16% and -1.11%; in assay [12] it was 24.4% and 17.3%; in assay [13], 69.9% and 55.9%. Moreover, the inhibition is 13.4% and 13.3% in [14]; 92.5% and 68.8% in [15]; 25% and 20.8% in [16]; 69.2% and 63.1% in [17]; 35.8% and 34.4% in assay [18]; 66.3% and 65.5% in [19]. Moreover, the inhibition in assay [20] is 7.35% and 0.68%.
`CNC(=O)c1cncc(/C=C/c2ccccc2C)c1`: the inhibition in assay [1] stood at 1.73%; in [2] it was 2.61%; in assay [3] it was 4.3%; in assay [4] it was 3.82%; in assay [5], 5.34%; in assay [6], 6.85%. For the same molecule, the inhibition was 24.5% in [7]; -2.79% in [8]; 11.7% in assay [9]; 1.35% in assay [10]; 9.59% in assay [11]; 3.77% in assay [12]. For the same molecule, the inhibition in assay [13] was -0.01%; in [14], 2.1%; in assay [15], -3.67%; in assay [16], 6.73%; in [17], 9.43%; in assay [18], 0.94%. Besides, the values for the inhibition in [19] and in assay [20] were 2.16% and 8.34%, respectively.
`COc1cc(N2CCN(C(C)C)CC2)ccc1Nc1nc(Nc2cccc(F)c2C(=O)O)c2cc[nH]c2n1`: the inhibition in assay [1] worked out at 0.85%; in [2] it was 3.78%; in [3], 6.6%; in assay [4], 2.64%; in [5] it was 4.58%; in assay [6], 1.98%. Also, the inhibition in [7] was 3.5%; in assay [8], -3.16%; in assay [9] it was 77.3%; in assay [10], 3.47%; in [11], 6.46%; in assay [12] it was 4.82%. In addition, the inhibition was 5.02% in assay [13]; 0.7% in [14]; -0.44% in assay [15]; 5.69% in assay [16]; 9.11% in [17]; 0.91% in assay [18]. The inhibition turned out to be 3.18% in assay [19] and 7.43% in [20].
`Fc1ccc(Nc2nccc(-c3c(-c4ccc(C(F)(F)F)cc4)nn4ncccc34)n2)cc1F`: the inhibition came to 1.59% in assay [1]; 2.27% in assay [2]; 2.56% in assay [3]; 3.55% in assay [4]; 2.83% in [5]; 2.95% in assay [6]. In addition, the inhibition in [7] is 4.27%; in assay [8], -3.95%; in [9], 8.25%; in [10], 3.59%; in assay [11], 14.1%; in [12], 4.71%. The inhibition in [13] amounted to 4.62%; in [14], 2.92%; in assay [15] it was 12.9%; in assay [16], 3.37%; in assay [17] it was 0.68%; in assay [18], 0.94%. In addition, the inhibition worked out at 1.77% in assay [19] and 5.44% in assay [20].

The values above are taken from ChEMBL document CHEMBL1961873, “Compounds: GSK PKIS; Assays: Nanosyn kinase panel” (2012).
